Screens from PubChem.
ELG1 genotox: induces genotoxicity in HEK293T cells with luciferase-tagged ELG1; HEK293T ELG1-luciferase reporter, luminescence, 16 h; Potency, µM (top dose mostly 46 µM), without a hit: at the top dose activity change, positive = activation, actives largely listed as activators; 330,000 compounds, 1.3% hits; also: % of control where 0% means no effect; nearly all actives have a fitted effect of over 60% in size
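16 hr compound incubation (37 °C, 5% CO2) of HEK293T cells carrying luciferase-tagged ELG1; luciferase then measured by ONE-Glo luminescence after 30 min at RT.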
NPC1 prom act: activates the NPC1 promoter. Huh7 NPC1 promoter luciferase reporter, 24 h. Potency, µM (titrated, usually from 9.22 µM), for the others: top-dose activation, hits mostly activators. 320,000 compounds, 2.4% hits; also: % of control where 0% means no effect; nearly all actives have a fitted effect of over 60% in size
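Luciferase expression driven by the NPC1 promoter was measured in stably transfected Huh7 cells after a 24 h compound incubation, using a luciferase reagent and a luminescence read.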
FLuc modulator: inhibits or activates purified firefly luciferase, miR-21 counter-screen | purified FLuc, Km substrates, luminescence inhibition | Potency, µM (top dose mostly 57.5 µM), without a hit: at the top dose activity change, negative = inhibition, actives largely listed as inhibitors | 360,000 compounds, 6.9% hits | AID 588342;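 also: plate controls were vehicle for no effect and reference inhibitor for full effect; nearly all actives have a fitted effect of over 55% in size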
Target sequence (P08659 whole entry, looked up): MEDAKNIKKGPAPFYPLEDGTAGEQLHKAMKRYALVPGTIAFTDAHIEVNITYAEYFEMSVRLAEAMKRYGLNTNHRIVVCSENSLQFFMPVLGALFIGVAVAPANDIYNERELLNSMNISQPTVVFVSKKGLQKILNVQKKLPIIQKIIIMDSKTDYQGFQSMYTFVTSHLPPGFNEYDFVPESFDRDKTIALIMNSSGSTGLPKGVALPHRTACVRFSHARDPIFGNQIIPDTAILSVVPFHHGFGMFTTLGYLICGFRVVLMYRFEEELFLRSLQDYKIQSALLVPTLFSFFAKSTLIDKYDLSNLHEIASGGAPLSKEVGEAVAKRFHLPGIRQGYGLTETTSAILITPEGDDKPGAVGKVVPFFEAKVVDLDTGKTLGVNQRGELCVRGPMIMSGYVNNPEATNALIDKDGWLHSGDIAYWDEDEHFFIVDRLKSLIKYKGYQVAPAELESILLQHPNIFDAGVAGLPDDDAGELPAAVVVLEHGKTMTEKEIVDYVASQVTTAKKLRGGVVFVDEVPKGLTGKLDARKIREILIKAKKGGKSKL
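Purified P. pyralis luciferase, 10 nM final, with Km-level 10 uM D-luciferin and 10 uM ATP in 50 mM Tris acetate pH 7.5, 10 mM Mg acetate, 0.01% Tween-20, 0.05% BSA; 6-point qHTS titration about 60 µM downward; luminescence read.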
SMN2 splice enh: enhancers of SMN2 splice variant expression. Potency, µM (highest dose often 46.1 µM), inactives show top-dose activity change, positive = activation, usual class: activators. 210,000 compounds, 2.8% hits. HEK293 SMN2-luciferase splicing reporter, luminescence, 30-36 h; also: % of control where 0% means no effect; nearly all actives have a fitted effect of over 55% in size
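HEK293 cells carry an SMN2 […]–luciferase reporter in which exon 7 inclusion puts luciferase in frame. Cells were plated 10-12 h before compound addition, then incubated 30-36 h at 37C. ONE-Glo luminescence was read; sodium butyrate at 4.5 mM final served as control.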
ELG1 repair inh: inhibitors of ELG1-dependent DNA repair in HEK293T cells. HEK293T ELG1-luciferase reporter, luminescence, 16 h; DNA damage induced by 5-fluorouridine. Potency, µM (doses to about 46.1 µM), inactives show at the highest dose activity change, negative = inhibition, hits mostly inhibitors. 330,000 compounds, 2.3% hits. AID 504467; also: % is scaled to controls: 0 for no effect and ±100 for the full control effect; nearly all actives have a fitted effect of over 55% in size
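In this reporter screen, reduction of luminescence relative to DMSO vehicle indicated activity. Compounds and 5-fluorouridine were added together to 2,000 cells per well, incubated for 16 hr at 37 °C, then developed with ONE-Glo.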
Rab9 prom act: Rab9 promoter activation. Huh7 Rab9 promoter-luciferase reporter, luminescence, 24 h. Potency, µM (doses to about 9.22 µM), for the others: top-dose activation, negative = inhibition, most hits filed as activators. 320,000 compounds, 2.8% hits; also: % of control where 0% means no effect; nearly all actives have a fitted effect of over 60% in size
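Measured in stably transfected Huh7 cells bearing a Rab9 promoter–luciferase construct: 24 h compound treatment at 37 °C, followed by luminescence detection.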
Active calls of the source: *. Shown are actives, neighbours in structure and some others; about 9.2% of the full set was active somewhere. Calls follow the shape of the dose curve; as a rule, active = well fitted curve in the direction sought with a large enough effect; inconclusive = small, poorly fitted or top-dose-only effect, or another doubt; inactive = no such curve, though single readings can be large; an effect the other way counts as inactive or inconclusive. Potency is read from the fitted curve at half-maximal effect.

CCOC(=O)c1ccc(NC(=O)Cn2cc(C(=O)C3CC3)c3ccccc32)cc1 was read as FLuc modulator 1.8% and SMN2 splice enh -6.3%.
`CC(OC(=O)c1cc(O)c2ccccc2c1O)C(=O)Nc1ccc(C(N)=O)cc1` (centres undefined) gave ELG1 genotox 9.8%, NPC1 prom act 10.4%, FLuc modulator 8.49µM*, ELG1 repair inh 14.5% and Rab9 prom act 20.7%.
Screening c1ccc(Nc2nc3ccccc3o2)cc1 returned ELG1 genotox 1.84µM*, NPC1 prom act 2µM*, FLuc modulator 3.01µM*, SMN2 splice enh inconclusive, ELG1 repair inh inconclusive and Rab9 prom act 2.51µM*.
Screening O=C(c1ccc(Br)o1)N1CCN(Cc2ccccc2Cl)CC1 returned ELG1 genotox 3.4%, NPC1 prom act 3.4%, FLuc modulator -4.1%, ELG1 repair inh inconclusive and Rab9 prom act 0.2%.
Screening CC(C)(C)S(=O)(=O)c1cnc(N2CCCCC2)nc1N returned ELG1 genotox 0.6%, NPC1 prom act 9.0%, FLuc modulator -10.9%, ELG1 repair inh 18.3% and Rab9 prom act 11.9%.
`CCNc1nc(N)c(C(=O)c2ccc(Cl)s2)s1` gave ELG1 genotox inconclusive, NPC1 prom act inconclusive, FLuc modulator 9.53µM*, SMN2 splice enh 20µM*, ELG1 repair inh inconclusive and Rab9 prom act 3.55µM*.
Screening CCOc1cnn(-c2cc(Oc3ccc(C)cc3)ncn2)c(=O)c1Cl returned ELG1 genotox -3.0%, NPC1 prom act 0.0%, FLuc modulator 2.2%, SMN2 splice enh -26.6%, ELG1 repair inh 8.8% and Rab9 prom act 2.0%.
Screening O=C(c1cnc(-c2ccccc2)s1)c1ccc(Cl)cc1Cl returned ELG1 genotox -1.0%, NPC1 prom act -2.1%, FLuc modulator inconclusive, SMN2 splice enh -0.4%, ELG1 repair inh 6.4% and Rab9 prom act 8.3%.
`Cc1cccc(C(=O)Nc2nnc(-c3ccc(C(C)(C)C)cc3)s2)c1` gave ELG1 genotox 8.6%, NPC1 prom act 16.0%, FLuc modulator 10.7µM*, SMN2 splice enh 1.3%, ELG1 repair inh 8.0% and Rab9 prom act 10.3%.
N#CCOc1ccc2oc(-c3ccco3)cc(=O)c2c1 was read as ELG1 genotox -5.9%, NPC1 prom act 8.9%, FLuc modulator 0.5%, SMN2 splice enh -19.0%, ELG1 repair inh inconclusive and Rab9 prom act 1.6%.
CCC(=O)Oc1ccc(C(=O)Nc2cccc(C(=O)NC(C)(C)C)c2)cc1 was read as ELG1 genotox -1.0%, NPC1 prom act -1.2%, FLuc modulator 10.7µM*, SMN2 splice enh 17.2%, ELG1 repair inh -16.0% and Rab9 prom act 0.1%.
`COc1ccc(-c2cc(C(F)(F)F)nc(SCC(=O)NCc3cccs3)n2)cc1OC` gave ELG1 genotox 3.7%, NPC1 prom act -1.4%, FLuc modulator 3.2%, SMN2 splice enh -2.0%, ELG1 repair inh inconclusive and Rab9 prom act -4.3%.
Screening CCOC(=O)CNC(=O)CSc1nc(-c2ccc(C)cc2)ns1 returned ELG1 genotox 0.6%, NPC1 prom act 7.2%, FLuc modulator 12µM*, SMN2 splice enh 1.8%, ELG1 repair inh 20.2% and Rab9 prom act 15.7%.
For Cc1ccc(C)c(N(C)C(=O)c2cc3c(s2)-c2ccccc2OC3)c1 the results were FLuc modulator -19.3% and SMN2 splice enh -2.2%.
Screening CCOC(=O)N1CCc2c(sc(NC(=O)C3COc4ccccc4O3)c2C(N)=O)C1 (centres undefined) returned ELG1 genotox -11.2%, NPC1 prom act 17.8%, FLuc modulator 4.4%, ELG1 repair inh inconclusive and Rab9 prom act 12.5%.
`Cn1cc(C(=O)Nc2ccc3c(c2)CCC3)cn1` gave ELG1 genotox inconclusive, NPC1 prom act 23.4%, FLuc modulator 21.3µM*, ELG1 repair inh inconclusive and Rab9 prom act 29.5%.
